A word on the Inhibition: it is how much of the control response was suppressed. A lower Inhibition goes with a weak effect.

The assay deals with Plasmodium falciparum. The experiment in a line: GSK_TCMDC: Inhibition of Plasmodium falciparum 3D7 in whole red blood cells, using parasite LDH activity as an index of growth. Test compounds present at 2uM. It counts as functional.
Compound `CCCNC(=O)c1cncc(-c2cccc(CNC3Cc4ccccc4C3)c2)c1.O=C(O)C(F)(F)F` returned an Inhibition of 100%. Turning to `C#CCN(Cc1cc2c(=O)[nH]c(N)nc2cc1C)c1ccc(C(=O)N[C@@H](CCC(=O)O)C(=O)O)cc1`, the Inhibition is 92%. The compound `Cc1nc2nc(N)nc(N)c2c(C)c1Cc1cccc(C(N)=O)c1.Cl` came in with an Inhibition of 91%. For the compound `COc1cc(C2CCN(CCCCNC(=O)c3ccc(NC(=O)c4ccc(Cl)c(Cl)c4)cc3)CC2)ccc1OC(C)C`, the Inhibition is listed as 100%.

In the case of `COc1cc2c(cc1OCCN1CCC(N3CCCCC3)CC1)N(C(=O)/C=C/c1ccccc1Cl)CC2`, the Inhibition is recorded as 100%. `O=S(=O)(c1ccc(Oc2ccccc2)cc1)N(CCC(O)(C(F)(F)F)C(F)(F)F)Cc1cccc(O)c1` showed an Inhibition of 100%. As for `CN1CCN(CCCN(Cc2csc(-c3ccc(CNCc4ccccc4)cc3)n2)C(=O)c2cc(F)cc(F)c2)CC1.O=C(O)C(F)(F)F`, the Inhibition turned out to be 97%. As for `CS(=O)(=O)N(c1cccc(F)c1)c1cc(C(=O)N[C@@H](Cc2ccccc2)[C@H](O)CNCc2cccc(C(F)(F)F)c2)cc(N2CCCC2=O)c1.O=CO`, the figure is 98%.

Compound `CC(C)(C)OC(=O)C1CCCN(Cc2ccc(-c3cccc(-c4nc5ccccc5[nH]4)c3)cc2)C1.O=C(O)C(F)(F)F` (configuration not stated) registered an Inhibition of 93%. As to `COc1ccc2ccc(OC)c(CNCCCCCCNCc3c(OC)ccc4ccc(OC)cc34)c2c1.CS(=O)(=O)O`, the Inhibition stood at 100%. As to `CN(C)CCOc1ccc(-c2cc(-c3ccc(Cl)c(O)c3)c(-c3ccnc(N)n3)o2)cc1`, the Inhibition is 100%. As for `CCOC(=O)CCCc1cc(NC2CCN(C)CC2)nc(Nc2ccc(C)cc2)n1`, the Inhibition was 90%.
